The entries come from a sample that favours hits as a whole.
SF1 inhibitor – inhibitors of human SF-1, primary screen, cell-based, CHO-K1, Gal4-SF-1 LBD, luciferase luminescence; inhibition, % at 10 µM; AID 525, 2006; CHO-K1 Gal4-SF-1 LBD luciferase reporter; 65,000 tested, 0.55% active;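 active means inhibition above the mean inhibition of all tested compounds plus 3 SD, cut at about 48% in these data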;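 further: 0% = SF-1 transfected cells with DMSO and 100% = mock-transfected cells lacking SF-1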
Target sequence (Q13285 whole entry, looked up, the tested form may be a part): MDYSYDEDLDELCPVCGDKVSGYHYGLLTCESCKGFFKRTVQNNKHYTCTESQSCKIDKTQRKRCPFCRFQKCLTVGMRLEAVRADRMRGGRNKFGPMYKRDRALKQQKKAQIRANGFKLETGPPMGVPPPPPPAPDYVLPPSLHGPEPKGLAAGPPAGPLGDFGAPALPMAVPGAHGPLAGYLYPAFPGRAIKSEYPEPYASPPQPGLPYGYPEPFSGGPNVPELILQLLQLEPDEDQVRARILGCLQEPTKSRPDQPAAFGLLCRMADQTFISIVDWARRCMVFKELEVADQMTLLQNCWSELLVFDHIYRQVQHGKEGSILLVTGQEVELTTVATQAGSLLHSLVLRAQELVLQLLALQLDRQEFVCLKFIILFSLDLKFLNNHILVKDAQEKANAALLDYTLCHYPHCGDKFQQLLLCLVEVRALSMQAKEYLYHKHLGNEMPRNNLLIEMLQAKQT
* = called active by the depositor.

SMILES	SF1 inhibitor
CCOC(=O)N1CCN(C(=O)CN(C)S(=O)(=O)c2ccc(OC)c(OC)c2)CC1	0
O=C(CCc1nc(-c2ccccc2F)no1)NCCc1ccccc1Cl	-2
CCOC(=O)N1CCC(Nc2nc3ccccc3nc2NS(=O)(=O)c2ccc(Cl)cc2)CC1	-54
Cc1c(NC(=O)C(CC(=O)O)NCc2ccco2)c(=O)n(-c2ccccc2)n1C (stereo not given)	-1
O=S1CCCSC1c1cccnc1 (stereo not given)	1
CCCCOC(=O)C(C)c1c(C)[nH]c(=S)[nH]c1=O (stereo not given)	-5
O=C(c1ccc2c(c1)OCCCO2)c1cccs1	-54
Cc1cc(Nc2ccccc2)n(-c2ccccc2)n1	6
CCOc1ccc2[nH]c(=O)c(CN(CCO)C(=O)c3ccc(F)cc3)cc2c1	-10
Fc1ccc(-c2nnc(-c3ccc(Cl)cc3Cl)o2)cc1	24
O=C(CSc1nnc(Cc2ccccc2)o1)N1CCOCC1	-21
CN(C)C=Nc1ncc2c([nH]c3ccccc32)c1C#N	-16
CCOC(=O)C1CCN(C(=O)c2ccc(Cl)c(S(=O)(=O)N3CCOCC3)c2)CC1	-4
Oc1c(CN2CCCCC2)cc(Br)c2cccnc12	69*
O=C(COC(=O)c1ccc(S(=O)(=O)N2CCOCC2)cc1)NC1CCCCCC1	3
CCOc1ccc(C(C)=O)cc1CSc1nnc(-c2cccs2)n1CC1CCCO1 (stereo not given)	7
OC(COCC1COc2ccccc2O1)CN1CCN(c2ccccn2)CC1 (stereo not given)	3
CCCn1nc(Oc2nc(SC)nc(N(C)C)n2)ccc1=O	-8
CN(CC(=O)N1CCN(c2ccccc2)CC1)S(=O)(=O)c1cnc[nH]1	6
COc1ccc2cc(CCNC(=O)C3CC3)c(=O)[nH]c2c1	-5
Cc1ccccc1C(=O)Nc1ccc(Br)cn1	-82
CC1CC(C)CN(c2ncnc3c2cnn3-c2ccc(Cl)cc2)C1 (stereo not given)	-71
CCn1nccc1C(=O)Nc1ccc(Cl)cc1Cl	-67
COc1ccc(NS(=O)(=O)c2ccc(OC)c3ccccc23)cn1	12
CC(=O)N1CCc2c(sc(NC(=O)c3ccc4c(c3)OCCO4)c2C#N)C1	-77
SMILES	SF1 inhibitor
Cc1cccn2c(=O)c3cc(C#N)c(=NC(=O)c4ccc5c(c4)OCO5)n(CC(C)C)c3nc12	0
CCOC(=O)c1c(C)nc(-c2ccccc2)nc1N	-58
c1ccc(OCCSc2ncnc3nc[nH]c23)cc1	-24
Cc1csc(NC(=O)c2ccoc2C)n1	-56
COc1ccccc1N1CCN(C(=O)c2ccc(S(=O)(=O)N3CCCC3)cc2)CC1	-10
COc1ccc(-c2noc(CCCOc3ccccc3)n2)cc1OC	11
CCOc1ccc(NS(=O)(=O)c2ccc(SC)cc2)cc1	0
O=C(NCc1ccco1)c1ccc2nc3sc4c(c3c(=O)n2c1)CCCC4	60*
COc1ccc(N=CC2=C(O)CC(C)(C)CC2=O)cc1	-87
Cc1ccc(-c2cc(C(=O)N3CCCC3)no2)cc1	51*
O=S(=O)(NCc1ccncc1)c1ccc(Br)s1	83*
COc1cccc(-c2nc(-c3ccccn3)no2)c1OC	-50
COc1ccccc1C(=O)N1CCN(c2nc3cc(C)c(C)cc3cc2C#N)CC1	-19
CCN(CC)CCNC(=O)C1c2cc(OC)c(OC)cc2C(=O)N2CCc3ccccc3C12 (stereo not given)	-15
COc1ccccc1NC(=O)C1C2C=CC3(CN(Cc4cccnc4)C(=O)C13)O2 (stereo not given)	13
CC(C)CC1NC(=O)N(CC(=O)c2ccc3c(c2)OCCO3)C1=O (stereo not given)	-84
O=C(CSc1nnc(-c2cccnc2)n1Cc1ccco1)N1c2ccccc2Sc2ccccc21	11
Cc1ccc(-c2nc(-c3ccccn3)no2)cc1	92*
c1ccc(Cn2nnnc2CN2CCCC2)cc1	-4
Cc1cnc(NC(=O)CSc2nnc(-c3ccccc3)o2)s1	-88
Nc1nc(CSc2ccccn2)nc(Nc2ccccc2)n1	-58
COc1ccc(CCn2c(-c3ccco3)nc3nc4ccccc4nc32)cc1	-29
Cn1nc(C(C)(C)C)cc1C(=O)NCc1ccc(N2CCCC2=O)cc1	69*
OCCOCCNc1ncnc2c1cnn2-c1ccc(Cl)cc1	-64
O=C(NCCOc1ccccc1)c1ccc2c(c1)OCO2	59*
SMILES	SF1 inhibitor
COc1ccc(C(NC(C)=O)c2ccc3cccnc3c2O)c(OC)c1 (stereo not given)	82*
O=C(Nc1nc(-c2ccccn2)cs1)c1ccc(S(=O)(=O)N2CCCCC2)cc1	64*
Nc1c(C(=O)NC2CCCC2)sc2nc(-c3cccs3)ccc12	-60
CCn1c(SCC(=O)Nc2nc(-c3ccc(C)cc3)cs2)nnc1-c1ccccc1O	-10
COCCCn1c(SCC(=O)Nc2ccc3c(c2)OCCO3)nnc1-c1ccoc1C	-15
Cc1onc(-c2ccccc2)c1C(=O)Nc1c(C)n(C)n(-c2ccccc2)c1=O	-5
Cc1cccc(-n2ncc3c(NCCCO)ncnc32)c1	-67
COc1ccc(-n2c(Cc3cccn3C)nnc2SCC(=O)Nc2cccc(OC)c2)cc1	-10
Clc1ccc(-c2nnc(NC3=NCCCCC3)o2)cc1	58*
CCN(CCCNC(=O)CC1Oc2ccc(C)cc2NC1=O)Cc1ccccc1 (stereo not given)	-8
COc1cccc(-c2nnc(NC(=O)c3ccc(S(=O)(=O)N4CC(C)OC(C)C4)cc3)o2)c1 (stereo not given)	49*
Cc1c(C(=O)Nc2ccccn2)oc2ccccc12	-69
CCNc1nc2c(c(=O)n(C)c(=O)n2C)n1Cc1ccc(Cl)cc1	54*
CC(=O)CC1OC(=O)C(Br)=C1NCc1ccccc1 (stereo not given)	79*
Cc1ccc(-c2cc3c(nn2)-c2ccccc2C3=O)cc1	88*
COc1nc(Nc2nc3ccccc3c(=O)[nH]2)nc2ccc(C)cc12	76*
CC(OC(=O)CNC(=O)c1ccc2c(c1)OCO2)C(=O)NCCC1=CCCCC1 (stereo not given)	0
CN(c1ccccc1)c1nc2ccsc2c(=O)s1	-50
Clc1ccc2nc(N3CCCCC3)sc2c1	-65
O=C(CNS(=O)(=O)c1ccc(Br)s1)Nc1ccc2c(c1)OCCO2	-27
COc1nc(C)nc2c1sc(=S)n2C	-24
CC1(C)NC(=O)N(CC(O)CN2CCCCC2)C1=O (stereo not given)	-51
COc1ccc(OC)c(-n2nnnc2SCC(=O)Nc2ccc(C(=O)N3CCCCC3)cc2)c1	14
c1ccc(OCCSc2nnnn2-c2ccccc2)cc1	-63
NC(=O)C1CCN(CCC(=O)Nc2cccc(Cl)c2)CC1	0
SMILES	SF1 inhibitor
c1ccc(-c2cc(N3CCOCC3)nc(-c3ccccc3)n2)cc1	2
CCOC(=O)N1CCN(S(=O)(=O)c2c(C)[nH]c(=O)[nH]c2=O)CC1	-5
CCOC(=O)N1CCC(NC(=O)C2CCCN(Cc3nc(-c4cccc(Cl)c4)oc3C)C2)CC1 (stereo not given)	58*
Cc1onc(-c2c(F)cccc2Cl)c1C(=O)NCc1ccccn1	-1
CCOC(=O)N1CCN(C(=O)c2ccc3c(SCC(=O)O)c4c(nc3c2)CCC4)CC1	10
CC(=O)C1=C(O)C(=O)N(CCc2c[nH]c3ccccc23)C1c1ccco1 (stereo not given)	-3
COc1cccc(-c2nnc(SCC(=O)OC(C)C)n2Cc2ccco2)c1	15

Screening results (PubChem BioAssay)
